The list is not random: actives were taken first. Their share in the collection is about 4.5%.
Rtt109 Vps75 = inhibitors of C. albicans Rtt109/Vps75 HAT, primary screen, biochemical, ThioGlo CoA-SH fluorescence, plate reader | actives 0.16% (n = 330,000) | inhibition, % at 34.9 µM | Histone acetyltransferase RTT109 (Candida albicans (strain SC5314 / ATCC MYA-2876)), … | purified Rtt109/Vps75, 4 h;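 active = inhibition of at least 50% in every replicate; inconclusive = best replicate reaches 50% inhibition but some replicates fall short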
Target sequence (Q5AAJ8 whole entry, looked up): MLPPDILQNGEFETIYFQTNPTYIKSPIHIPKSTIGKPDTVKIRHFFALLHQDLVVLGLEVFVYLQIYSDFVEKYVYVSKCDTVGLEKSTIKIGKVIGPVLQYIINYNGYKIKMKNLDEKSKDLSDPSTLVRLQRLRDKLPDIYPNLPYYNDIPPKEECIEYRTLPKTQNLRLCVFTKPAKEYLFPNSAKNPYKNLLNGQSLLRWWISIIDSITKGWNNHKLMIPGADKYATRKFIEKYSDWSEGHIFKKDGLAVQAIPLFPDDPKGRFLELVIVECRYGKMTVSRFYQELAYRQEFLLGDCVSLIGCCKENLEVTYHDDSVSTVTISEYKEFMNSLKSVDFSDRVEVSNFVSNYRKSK
ALR inh = inhibitors of human ALR sulfhydryl oxidase, primary screen, biochemical, H2O2 detection, HRP-luminol luminescence, single point; FAD-linked sulfhydryl oxidase ALR (Homo sapiens), P55789; purified ALR, DTT oxidation; inhibition, % (test concentration not listed); actives 3.8% (n = 290,000);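 active = mean replicate inhibition above about 79%, with every replicate also reaching it, limit read from the data; inconclusive = only one of the two criteria met; inactive = mean below limit and not every replicate reaching it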
Target sequence (P55789 whole entry, looked up): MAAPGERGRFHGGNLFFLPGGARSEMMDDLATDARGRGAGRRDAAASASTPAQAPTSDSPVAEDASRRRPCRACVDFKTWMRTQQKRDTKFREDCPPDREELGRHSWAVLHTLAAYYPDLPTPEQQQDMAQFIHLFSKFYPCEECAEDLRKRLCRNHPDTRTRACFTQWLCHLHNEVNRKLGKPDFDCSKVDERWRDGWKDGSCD
GRK2 inh = compounds blocking aptamer binding on GRK2 – biochemical, human GRK2, bead flow cytometry, HTS, primary screen. actives 0.59% (n = 330,000). AID 488847, 2010. Beta-adrenergic receptor kinase 1 (Homo sapiens), P25098. inhibition of aptamer binding, % at 10 µM. FAM-aptamer displacement from GRK2;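 active = inhibition of aptamer binding above 40%, roughly 3 SD of noise, on plates passing a quality check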;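 also: median bead fluorescence of bound FAM aptamer so fluorescent compounds give negative values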
Rce1 inh = yeast Rce1p protease inhibitors, primary screen, biochemical, fluorescence, cell-free homogeneous; CAAX prenyl protease 2 (Saccharomyces cerevisiae (strain ATCC 204508 / S288c)), Q03530; yeast membranes, quenched prenylated peptide cleavage fluorescence; calls only; actives 0.27% (n = 290,000); AID 2563, 2010;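 active = fall in fluorescence gain of 50% or more versus controls, with final raw signal at or below 3038400; inconclusive = same 50% fall but final raw signal above 3038400; inactive = fall in fluorescence gain under 50%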;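 also: plate controls were neutral control wells for no effect and wells lacking membranes for full effect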
HDAC3 inh = HDAC3 deacetylase inhibitors, primary screen, biochemical, fluorescence, cell-free homogeneous. inhibition, % at 8.3 µM. Histone deacetylase 3 (Homo sapiens), O15379. recombinant HDAC3, fluorogenic peptide/trypsin coupled. actives 0.15% (n = 320,000); in the data active = inhibition above about 26%, passing the limit was not always enough; inconclusive = no clear call, values can overlap the other calls
Efflux pump inh = inhibitors of Candida efflux pumps in yeast, primary screen, S. cerevisiae, Nile Red, multiplex. inhibition, % at 10 µM. actives 0.44% (n = 330,000). AID 485275, 2010. S. cerevisiae Candida pump triplex;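 active = plate passing quality check with inhibition over a set limit, or well fluorescence over plate mean plus 4 SD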;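 also: Nile Red retained in pooled yeast measured as flow cytometry median fluorescence; 0% = buffer negative control and 100% = Enniatin B positive control; higher means more Nile Red kept so more efflux inhibition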
An asterisk follows results filed as active; i = inactive; ? = inconclusive; . = no result given; + = active, no number.

SMILES	Rtt109 Vps75	ALR inh	GRK2 inh	Rce1 inh	HDAC3 inh	Efflux pump inh
C/C(=N\Nc1ccc([N+](=O)[O-])cc1)c1ccc(N)cc1	-2	98*	0	i	9	0
Nc1sccc1C(=O)c1ccccc1	.	98*	0	i	0	0
O=C(CN1CCCc2ccccc21)N/N=C/c1ccc(O)cc1O	9	98*	8	i	0	0
COc1cc(/C=N/Nc2nn3cnnc3c3ccccc23)ccc1O	1	4	6	i	5	0
COc1ccc(C2=CSC3=NNC4(CCCCC4)NN23)cc1	-10	98*	.	i	0	0
CCN(CCNC(=O)c1cc(C)nn1-c1ccccc1)c1ccccc1	1	99*	0	i	2	0
CCOc1ccc(C(=O)CCC(=O)N(CC)CC(=O)NCc2cccs2)cc1	11	10	1	i	-6	0
C#CCOCCOCCOCCNc1nc(N2CCN(C(=O)CCCCCCCCCCNC(=O)[C@H](CCCCN)n3cc(C)nn3)CC2)nc(N2CCN(C(=O)CCCCCCCCCCNC(=O)[C@@H]([C@H](C)CC)n3cc(CCCCCN)nn3)CC2)n1	?	-8	0	.	31*	0
CC(NC(=O)c1cc(-c2ccncc2)nc2ccc(Br)cc12)C1CCCO1 (stereo not drawn)	12	-13	0	i	6	0
c1ccc(CCCN2CCN(c3ccccc3)CC2)cc1	0	86*	4	i	-1	0
C(=N\Nc1ccccc1)/c1ccc(N2CCOCC2)cc1	-3	-35	2	i	0	0
COc1ccc(C2Nc3ccccc3NC3=C2C(=O)CC(C)(C)C3)c(OC)c1OC (stereo not drawn)	-6	98*	0	i	4	0
Cc1cccc(Oc2ccc(NC(=O)C3=CC=CN4CCS(=O)(=O)N=C34)cc2)c1	-3	3	0	.	-4	0
C=CCNC(=O)c1ccc(NC(=O)CC2SC(N3CCCC3)=NC2=O)cc1 (stereo not drawn)	0	4	0	i	-2	0
O=C(Nc1nccs1)c1cc(-c2ccco2)nc2ccccc12	-3	.	1	i	-4	1
Cc1ccc(NC(=O)CSC2=NCCN2)cc1	?	-3	0	i	-1	0
Cc1cc(C)cc(NC(=O)C2CCCN(S(=O)(=O)c3cnc[nH]3)C2)c1 (stereo not drawn)	-2	42	2	i	2	0
COC(=O)c1cccc(C(=O)N2CCCC(Nc3ccc(C)c(C)c3)C2)c1 (stereo not drawn)	1	98*	1	i	-5	0
COc1ccc(NC(=O)CNS(=O)(=O)c2ccc3nc(C)sc3c2)c(OC)c1	-5	99*	1	i	7	0
CCOc1ccc(NC(=O)NC2CCS(=O)(=O)C2)cc1 (stereo not drawn)	-1	0	1	i	4	0
S=C1SCN(Cc2cccnc2)CN1Cc1cccnc1	-14	9	2	i	-10	0
CSc1nc2ccc3nc(NC(=O)c4ccc(Cl)s4)sc3c2s1	-1	91*	0	i	8	0
CN1C(=O)/C(=C/c2cccc(Cl)c2)Sc2ccc(C(=O)N3CCOCC3)cc21	1	-10	1	+	7	0
C=CCn1c(=O)/c(=C2/Sc3ccccc3N2CC)s/c1=C1/C(=O)NN=C1C	.	9	42*	i	-8	0
CCN(CC(=O)Nc1ccc(NC(C)=O)cc1)C(=O)CSCC(=O)Nc1ccc(C)cc1	-4	62	0	i	-13	0
SMILES	Rtt109 Vps75	ALR inh	GRK2 inh	Rce1 inh	HDAC3 inh	Efflux pump inh
CCOc1ccc(Cc2n[nH]c(=S)n2Cc2ccccc2)cc1	0	95*	0	i	4	0
O=C(Cn1nc(C(=O)O)c2ccccc2c1=O)Nc1ccc2c(c1)C(=O)c1ccccc1C2=O	.	-4	2	i	10	0
Cc1ccc(S(=O)(=O)/C(=C\N(C)C)c2cnc(Cl)s2)cc1	-9	54	1	i	4	0
C/C(=N\NC(=O)c1csc2ccccc12)c1ccc(O)cc1	10	100*	0	i	-3	0
O=C(c1ccco1)N1CCN(Cc2cc(=O)c(OCc3ccccc3F)co2)CC1	-4	4	1	i	0	0
CCCCn1c(SCC(=O)Nc2nccs2)nc2ccccc2c1=O	-16	-9	1	i	-8	0
O=C(c1nnsc1S(=O)c1ccc(Cl)cc1)N1CCOCC1 (stereo not drawn)	136*	.	.	i	.	.
Cc1cc(F)ccc1N1CCC(N2CCN(CCC(C)C)C(CCO)C2)CC1 (stereo not drawn)	-5	10	0	i	0	0
Nc1nc(C2CC2)c(Sc2sc(N)nc2C2CC2)s1	-13	99*	0	i	-4	0
CCN(CC)C(=S)SCC(=O)Nc1ncc2c(n1)CC(C)(C)CC2=O	.	6	2	i	0	0
Cc1ccc(NC(=O)COC(=O)c2nn(C)c(=O)c3ccccc23)cc1F	0	.	0	.	1	0
Cc1ccc(C)c(NC(=O)CSc2nc3c(c(=O)n2C)SC(C)C3)c1 (stereo not drawn)	-15	48	1	i	1	0
Cc1cc(O)c(/C=N/Nc2ccc(F)cc2)c(=O)o1	10	-53	5	i	1	0
O=C(N/N=C/c1ccc(N2CCOCC2)cc1)c1ccc(NS(=O)(=O)c2cccs2)cc1	-2	17	2	i	-4	0
CCOc1cc(/C=C2/SC(=S)N(CC(=O)O)C2=O)ccc1OC(=O)c1cccs1	23	.	0	i	7	0
Cc1ccc(C)c(-c2cc(C(=O)NC3CC3)c3ccccc3n2)c1	-5	94*	0	i	8	0
N#Cc1c(-c2ccccc2)nc(SCC(=O)Nc2ccc(OC(F)(F)Cl)cc2)[nH]c1=O	0	99*	2	i	-9	0
N#Cc1c2n(c3c(=S)nc[nH]c13)CCCCC2	1	93*	4	i	9	0
CSCCC(NC(=O)c1ccc(Cl)cc1Cl)C(=O)NNC(=O)c1ccncc1 (stereo not drawn)	0	.	0	.	5	0
Cc1cccc(NC(=O)c2cc(S(=O)(=O)N(C)c3ccc(F)cc3)ccc2Cl)n1	12	-10	0	i	0	0
COc1ccc(-n2c(=S)[nH]c3c(oc4ccccc43)c2=O)cc1	0	93*	2	i	1	0
CCn1c(N)[n+](CC(=O)Nc2ccc(SC(F)F)cc2)c2ccccc21	8	89*	0	i	3	0
Cc1nc2ccccn2c1-c1ccnc(=S)[nH]1	-3	100*	1	i	4	0
O=C(C#Cc1ccccc1)Nc1ccc(F)cc1	-2	97*	0	i	-7	0
CCOC(=O)c1nnc(-c2cccs2)nc1Oc1ccc(Cl)cc1	-6	92*	0	i	0	0
Cc1sc(NC(=O)CN(C(=O)c2ccccc2F)C2CCCC2)c(C(N)=O)c1C	-3	14	1	i	4	0

Bioassay records from PubChem.
